Measured values from PubChem BioAssay (EPA / NIEHS).
Values joined by “and” are separate entries in the source; they are usually repeats but may differ in a detail not shown here. Identical values can stand only once. Active and inactive are the calls of the source. How the source made its calls: active means hit-call score of the fitted dose curve at least 0.9, where 1 is the maximum; inactive means score below 0.9.

read-out: Interferon-gamma inducible Protein 10 (IP10), CXCL10 (gene 3627); experiment: BSK_hDFCGF_IP10: BioMAP Diversity Plus: hDFCGF Assay for Interferon-gamma inducible Protein 10 (IP10) Biomarker Activity (AID 2283053); conditions: primary human foreskin fibroblasts; actives raise or lower the signal
Summary of the method: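 Cells: human dermal foreskin fibroblasts. Exposure: 24 h post-dosing. Detection: IP-10 ELISA, with values expressed against DMSO controls and fitted in both directions.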

SMILES	outcome	AC50
CCOS(=O)(=O)OCC	inactive	–
c1nc[nH]n1	inactive	–
CC(Cc1ccc(OCC(=O)O)cc1)NCC(O)c1csc(C(F)(F)F)n1 (stereo unspecified)	inactive	–
CCOP(=S)(NC(C)C)Oc1ccccc1C(=O)OC(C)C (stereo unspecified)	inactive	–
Nc1ccc2ccccc2c1	inactive	–
CCOP(=S)(OCC)SCn1nnc2ccccc2c1=O	inactive	–
CCNc1nc(Cl)nc(NC(C)(C)C)n1	inactive	–
O=[N+]([O-])c1ccc(Cl)c(Cl)c1	inactive	–
COCCOCCO	inactive	–
CN(C)C(=O)Cl	inactive	–
Cc1c([N+](=O)[O-])cc2c(c1[N+](=O)[O-])C(C)(C)CC2(C)C	inactive	–
Cc1ccc([N+](=O)[O-])cc1C	inactive	–
CCN(CC)c1ccccc1	inactive	–
ClC(Cl)=C(c1ccc(Cl)cc1)c1ccccc1Cl	–	3.72 µM (active)
CCOc1ccc(C(C)(C)COCc2cccc(Oc3ccccc3)c2)cc1	inactive	–
COP(=O)(CCC(=O)NCO)OC	inactive	–
CCOP(=S)(Oc1ccc([N+](=O)[O-])cc1)c1ccccc1 (stereo unspecified)	–	20 µM (active)
CC(Cl)CN(C)C (stereo unspecified)	inactive	–
OCC1CO1 (stereo unspecified)	inactive	–
Cc1ccc(O)cc1C	inactive	–
C=CC(=O)OCC(F)(F)C(F)F	–	34.9 µM (active) and 29.2 µM (active)
c1cc2c3c(cccc3c1)CC2	inactive	–
Nc1ccc(Cl)cc1	inactive	–
CC(C)(C)OOC(C)(C)C	inactive	–
CC(C)(C)c1ccccc1OP(=O)(Oc1ccccc1)Oc1ccccc1	–	20 µM (active)
Cc1cccc(N)c1	inactive	–
O=P1(N(CCCl)CCCl)NCCCO1 (stereo unspecified)	inactive	–
O=S(=O)(F)C(F)(F)C(F)(F)C(F)(F)C(F)(F)C(F)(F)C(F)(F)C(F)(F)C(F)(F)F	inactive	–

read-out: Urokinase-type plasminogen activator receptor (uPAR), PLAUR (gene 5329); experiment: BSK_CASM3C_uPAR: BioMAP Diversity Plus: CASM3C Assay for Urokinase-type plasminogen activator receptor (uPAR) Biomarker Activity (AID 2283054); conditions: primary human coronary artery smooth muscle cells; actives raise or lower the signal;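 further: cell-surface uPAR protein level quantified by ELISA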

SMILES	outcome	AC50
CCOS(=O)(=O)OCC	inactive	–
c1nc[nH]n1	inactive	–
CC(Cc1ccc(OCC(=O)O)cc1)NCC(O)c1csc(C(F)(F)F)n1 (stereo unspecified)	inactive	–
CCOP(=S)(NC(C)C)Oc1ccccc1C(=O)OC(C)C (stereo unspecified)	inactive	–
Nc1ccc2ccccc2c1	inactive	–
CCOP(=S)(OCC)SCn1nnc2ccccc2c1=O	inactive	–
CCNc1nc(Cl)nc(NC(C)(C)C)n1	inactive	–
O=[N+]([O-])c1ccc(Cl)c(Cl)c1	inactive	–
COCCOCCO	inactive	–
CN(C)C(=O)Cl	inactive	–
Cc1c([N+](=O)[O-])cc2c(c1[N+](=O)[O-])C(C)(C)CC2(C)C	–	0.384 µM (active)
Cc1ccc([N+](=O)[O-])cc1C	inactive	–
CCN(CC)c1ccccc1	inactive	–
ClC(Cl)=C(c1ccc(Cl)cc1)c1ccccc1Cl	–	32.6 µM (active)
CCOc1ccc(C(C)(C)COCc2cccc(Oc3ccccc3)c2)cc1	inactive	–
COP(=O)(CCC(=O)NCO)OC	inactive	–
CCOP(=S)(Oc1ccc([N+](=O)[O-])cc1)c1ccccc1 (stereo unspecified)	inactive	–
CC(Cl)CN(C)C (stereo unspecified)	–	0.177 µM (active)
OCC1CO1 (stereo unspecified)	inactive	–
Cc1ccc(O)cc1C	inactive	–
C=CC(=O)OCC(F)(F)C(F)F	inactive	–
c1cc2c3c(cccc3c1)CC2	inactive	–
Nc1ccc(Cl)cc1	inactive	–
CC(C)(C)OOC(C)(C)C	inactive	–
CC(C)(C)c1ccccc1OP(=O)(Oc1ccccc1)Oc1ccccc1	inactive	–
Cc1cccc(N)c1	inactive	–
O=P1(N(CCCl)CCCl)NCCCO1 (stereo unspecified)	inactive	–
O=S(=O)(F)C(F)(F)C(F)(F)C(F)(F)C(F)(F)C(F)(F)C(F)(F)C(F)(F)C(F)(F)F	inactive	–
